Screening data deposited in PubChem by National Center for Advancing Translational Sciences (NCATS).
A selection: hits, their analogues and other compounds. The true share with any hit is near 12%.
Sfp inh: Sfp phosphopantetheinyl transferase inhibition | hit rate 3.5% among 310,000 | Potency, µM, without a hit: largest response in the series, negative = inhibition, usual class: inhibitors | Biochemical Sfp PPTase activity, qHTS | Q9F4F7;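 also: the enzyme is Sfp with the accession as filed and its product quenches rhodamine fluorescence; 0% = enzyme reaction without inhibitor and -100% = no enzyme wells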
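Sfp 15 nM + cpd, 15 min RT; start w/ rhodamine-CoA 5 uM, BHQ-2-YbbR 12.5 uM (final); 50 mM Hepes pH 7.6, 10 mM MgCl2, 0.01% NP-40, 0.01% BSA; read 525/598 nm at 0 and 30 min.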
G9a block: G9a (human) methyltransferase inhibition; hit rate 8.8% among 350,000; G9a H3K9 monomethylation, AlphaScreen, 2 h; Q96KQ7; Potency, µM (series often up to 102 µM), for the others: top-dose activity, negative = inhibition, hits mostly inhibitors; also: % is scaled to controls: 0 for no effect and ±100 for the full control effect; nearly all actives have a fitted effect of over 75% in size
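Using a bead-based AlphaScreen, monomethylated H3K9 product from 2 h room-temperature reactions (G9a 20 nM, peptide 500 nM, SAM 20 uM) was detected with 0.5 ug/mL rabbit anti-H3K9me1 antibody.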
HP1b binding inh: HP1-beta chromodomain-methylated histone interaction inhibition | Potency, µM (highest dose often 114 µM), inactives show top-dose activity change, negative = inhibition, usual class: inhibitors | AlphaScreen HP1-beta / biotin-H3K9me3 peptide binding | hit rate 0.56% among 390,000; also: nearly all actives have a fitted effect of over 70% in size
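Compound inhibition of the preformed complex between 50 nM HP1-beta and 50 nM biotinylated H3K9me3 peptide was read by AlphaScreen. Buffer was PBS pH 7.4 with 0.01% Tween-20. Incubations ran 30 min at room temperature, with 10 ug/mL donor/acceptor beads.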
JMJD2A Tudor inh: blocks the human JMJD2A Tudor domain | AlphaScreen JMJD2A-Tudor / H3K4me3 peptide binding | Potency, µM (doses to about 114 µM), without a hit: at the highest dose activity change, negative = inhibition, most hits filed as inhibitors | hit rate 4.4% among 390,000; also: % is scaled to controls: 0 for no effect and ±100 for the full control effect; nearly all actives have a fitted effect of over 50% in size
BAZ2B inh: inhibitors of human BAZ2B bromodomain; Q9UIF8; AlphaScreen BAZ2B-H3K14Ac peptide displacement; Potency, µM (titrated, usually from 114 µM), for inactives: at the top dose activity change, negative = inhibition, most hits filed as inhibitors; hit rate 4.4% among 360,000; AID 504333; also: % is scaled to controls: 0 for no effect and ±100 for the full control effect; nearly all actives have a fitted effect of over 60% in size
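Multi-concentration screen (max 110 uM) measuring displacement of acetylated histone H3 peptide from BAZ2B by AlphaScreen, using 50 nM protein, 50 nM peptide and 10 ug/mL streptavidin donor plus Ni-chelate acceptor beads.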
TDP1 block: blocks human tyrosyl-DNA phosphodiesterase 1; recombinant TDP1, AlphaScreen DNA substrate cleavage; Q9NUW8; Potency, µM (titrated, usually from 130 µM), inactives show at the highest dose activity change, negative = inhibition, actives largely listed as inhibitors; hit rate 0.28% among 350,000; also: % is scaled to controls: 0 for no effect and ±100 for the full control effect; nearly all actives have a fitted effect of over 40% in size
Target sequence (Q9NUW8 whole entry, looked up): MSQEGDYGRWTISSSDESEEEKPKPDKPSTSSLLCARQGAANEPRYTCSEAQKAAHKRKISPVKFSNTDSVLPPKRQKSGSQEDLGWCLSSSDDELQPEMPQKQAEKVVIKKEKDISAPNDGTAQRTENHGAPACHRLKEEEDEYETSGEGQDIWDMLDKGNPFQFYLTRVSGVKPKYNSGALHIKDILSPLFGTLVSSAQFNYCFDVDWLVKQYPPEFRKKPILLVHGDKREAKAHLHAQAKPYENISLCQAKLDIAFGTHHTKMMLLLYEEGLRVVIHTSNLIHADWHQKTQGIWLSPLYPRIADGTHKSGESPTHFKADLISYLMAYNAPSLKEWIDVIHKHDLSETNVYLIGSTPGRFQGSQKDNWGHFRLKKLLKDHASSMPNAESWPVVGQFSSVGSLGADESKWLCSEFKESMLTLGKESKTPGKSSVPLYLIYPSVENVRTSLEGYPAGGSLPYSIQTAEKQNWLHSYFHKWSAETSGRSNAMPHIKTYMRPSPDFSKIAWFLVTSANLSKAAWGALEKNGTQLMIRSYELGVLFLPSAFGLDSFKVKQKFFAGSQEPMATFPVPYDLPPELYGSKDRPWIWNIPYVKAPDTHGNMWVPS
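E. coli-derived human Tdp1, 1 nM final. Cpd preinc 15 min RT; substrate 15 nM final, 5 min RT; AS bead mix 10 ug/ml final, 10 min RT. Signal loss = tyrosine-FITC cleavage. No-enzyme wells = max signal.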
Numbers without * were called inactive; u = inconclusive; x = not tested or not shown; [ ] = remark or other dose. Calls follow the shape of the dose curve; as a rule, active = well fitted curve in the direction sought with a large enough effect; inconclusive = small, poorly fitted or top-dose-only effect, or another doubt; inactive = no such curve, though single readings can be large; an effect the other way counts as inactive or inconclusive. Potency is read from the fitted curve at half-maximal effect.

SMILES	Sfp inh	G9a block	HP1b binding inh	JMJD2A Tudor inh	BAZ2B inh	TDP1 block
CN(C)c1ccc(NC(=O)c2ccc(N3CCOCC3)nc2)cc1	u	7.9µM*	-14%	u	u	10%
S=c1nc2c(n[nH]1)c1ccccc1n2CCc1ccccc1	-10%	13%	16%	-27%	-27%	x
CC1=NN(c2ccc(Cl)cc2)C(=O)/C1=C\c1cccn1-c1ccc(S(N)(=O)=O)cc1	0%	10µM*	u	22µM*	10µM*	8%
Cc1ccc(Cl)cc1NC(=S)NN	2%	x	23%	-30%	u	7%
Cc1c(CBr)[n+](=O)c2c(n1[O-])C(Br)CCC2Br (stereo not given)	11µM*	7.9µM*	-26%	20µM*	28µM*	-8%
CN1C(=O)CC(Nc2cccc3cccc(N)c23)C1=O (stereo not given)	-63%	35µM*	1%	u	u	7%
COC(=O)C(C)Oc1ccc(Cl)c(CN2OCC(C)(C)C2=O)c1 (stereo not given)	x	x	-15%	-14%	x	x
COc1ccc(N2CCN(C(=O)CSc3ccc(C)cc3)CC2)cc1	7%	u	35%	-12%	-4%	-8%
Cc1ccc(NC(=O)Cn2c(O)c(N=NC(=O)c3cc([N+](=O)[O-])ccc3O)c3ccccc32)cc1	14%	x	x	x	u	x
O=C(O)C1Cc2ccccc2CN1C(=O)CSc1nnc2ccccn12 (stereo not given)	-19%	50µM*	-5%	-21%	x	-2%
CN(CC(=O)Nc1cccc(F)c1)C(=O)CNS(=O)(=O)c1ccc(N(C)C)c([N+](=O)[O-])c1	x	50µM*	-12%	u	71µM*	1%
Cc1nn(-c2ccccc2)c(Cl)c1/C=N/O	22%	-2%	21%	-13%	-1%	3%
Cc1ccc([C@@H]2[C@@H]3C(=O)N(C)C(=O)[C@@H]3[C@]3(C)C(=O)N(CCO)CC(=O)N23)o1	3%	45µM*	34%	-12%	-17%	x
O=C1C(=O)N(Cc2cccnc2)C(c2ccccn2)/C1=C(/O)c1ccc(F)cc1 (stereo not given)	89µM*	u	3%	u	u	1%
CCc1ccc(-n2c(C)n[nH]c2=S)cc1	-8%	-48%	8%	3.5µM*	1%	x
S=c1[nH]nc(-c2cccnc2)n1/N=C/c1ccco1	40µM*	x	35%	25µM*	u	2%
c1ccc(CSc2ccc(-c3cccs3)nn2)cc1	-1%	18%	48%	-7%	-4%	1%
CC(C)(C)OC(=O)NCC(=O)NNC(=O)c1nc2ccccc2[nH]1	x	x	x	-15%	x	1%
O=C(c1cccs1)N1N=C(c2ccc(O)cc2)CC1c1ccccc1 (stereo not given)	18µM*	-6%[59 µM]	20%	9%	1%	0%
CCOc1ccc2oc(C(=O)N(C)CCc3ccc(OC)c(OC)c3)c(C)c2c1	x	5%[12.7 µM]	25%	-20%	-28%	0%
O=C(COc1ccccc1Cl)Nc1ccc(N2CCCC2)cc1	3%	7.9µM*	2%	u	-39%	7%
Clc1cccc(-c2ccc(C=Nc3ccc(N4CCOCC4)cc3)o2)c1	-20%	3.2µM*	u	u	32µM*	8%
Cc1cccc(N(Cc2cc3ccccc3[nH]c2=O)S(C)(=O)=O)c1	56µM*	-43%	15%	-20%	-4%	5%
COc1cccc(N2CCN(C(=O)c3oc4ccccc4c3NC(=O)Cc3ccc(OC)c(OC)c3)CC2)c1	10%	x	5%	u	u	7%
COC(=O)c1ccc(C)c(NC(=O)CCc2ccc(OC)cc2)c1	89µM*	-6%[59 µM]	22%	-18%	-6%	3%
SMILES	Sfp inh	G9a block	HP1b binding inh	JMJD2A Tudor inh	BAZ2B inh	TDP1 block
CSCC[C@H](NC(=O)OC(C)(C)C)c1nnc(SCC=C(C)C)o1	-1%	50µM*	16%	-27%	-4%	7%
CCOC(=O)C1CCN(C(=O)CN2C(=O)COc3ccc(C(C)(C)C)cc32)CC1	10%	-10%	-7%	79µM*	-4%	2%
COc1ccc(S(=O)(=O)N2CCC(C(=O)Nc3ccccc3N3CCCC3)CC2)cc1OC	8%	45µM*	11%	-22%	-36%	6%[56.1 µM]
CC(C)c1nnc(NC(=O)CS(=O)(=O)Cc2ccccc2)s1	-27%	x	0%	-6%	u	0%
CNC(=O)CCCCCNS(=O)(=O)c1ccc(C)cc1	-6%	-1%[59 µM]	u	-10%[11.4 µM]	5%	-1%
O=C(Nc1nc(-c2ccccn2)cs1)c1ccco1	-50%	20µM*	-22%	56µM*	7.9µM*	10%
COC(=O)C(C)N1C(=O)S/C(=C\c2ccc(-c3ccc(C(=O)O)cc3C)o2)C1=O (stereo not given)	-1%	40µM*	u	u	u	x
Cc1ccccc1Nc1nc(N)nc(CSCC(=O)Nc2cccc(Br)c2)n1	4%	-33%[59 µM]	26%	-21%	-23%	3%
Cc1ccc(/C=N\NC(=O)Cn2nnc3ccccc32)o1	u	89µM*	33%	-8%	0%	2%
COc1ccc2c(ccc[n+]2[O-])c1	x	x	-7%	-14%	x	x
CCN(CC(=O)NCc1ccc(Cl)cc1)C(=O)/C=C/c1cccs1	23%	5%	8%	-3%	x	-3%
CNC(=O)c1c(NC(=O)CCS(=O)(=O)c2ccccc2)sc2c1CCN(C(=O)OC)C2	x	50µM*	18%	-10%	0%	0%[0.505 µM]
Cc1cc(C(=O)OCC(=O)NC2CC2)c2ccccc2n1	x	u	48%	-7%	32%	0%
CCOc1ccc(S(=O)(=O)n2ccc(C)n2)cc1	35%	19%[59 µM]	85%	-8%	-2%	x
Cn1c(=O)[nH]c2cc(-c3noc(-c4ccc(Br)cc4)n3)ccc21	x	19%[59 µM]	15%[57 µM]	-16%	-1%	-1%
Cc1cccc(C(=O)NCCc2n[nH]c(=S)n2C)c1	u	11µM*	10%	u	-2%	3%
O=C(/C=C/c1ccccc1[N+](=O)[O-])N1CCN(c2ccccc2F)CC1	0%	56µM*	14%	-30%	u	7%
O=C(O)CNCC1COc2ccccc2O1 (stereo not given)	-14%	18µM*	11%	4µM*	u	-11%
